A selection: hits, their analogues and other compounds. The true share with any hit is near 18%.
TDP1 cell CPT: DT40-hTDP1 cell growth loss with CPT. hit rate 12% among 420,000. chicken DT40 Tdp1-/-;hTDP1 cells + 20 nM CPT, ATP luminescence, 48 h. Potency, µM (titrated, usually from 46.2 µM), inactives show at the highest dose activity change, negative = growth inhibition, actives largely listed as inhibitors; further: potency means the concentration at half of the fitted maximal effect; nearly all actives have a fitted effect of over 55% in size
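Chicken DT40 Tdp1-/- cells stably complemented with human TDP1 were seeded at 400 cells/well in medium containing 20 nM camptothecin, exposed to pin-transferred compounds, and grown at 37 °C for at least 48 hr. Viability was read as ATP luminescence.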
DT40 TDP1 no CPT: qHTS for Inhibitors of human tyrosyl-DNA phosphodiesterase 1 (TDP1): qHTS in cells in absence of CPT; hit rate 15% among 420,000; DT40 Tdp1-/- hTDP1 cells, no CPT, ATP luminescence, 48 h; Potency, µM (series often up to 46.2 µM), inactives show at the highest dose activity change, negative = growth inhibition, hits mostly inhibitors; further: potency means the concentration at half of the fitted maximal effect; nearly all actives have a fitted effect of over 55% in size
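Seeded 400 DT40-hTDP1 cells/well (vehicle DMSO, no 20 nM CPT); pinned compounds; ≥48 hr at 37 °C; CellTiter-Glo luminescence as viability measure.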
IL1B secr inh: blocks inflammasome-driven IL-1 beta release; activity change, % at 57.5 µM; AID 743279; hit rate 4.7% among 360,000; THP-1 LPS/ATP IL-1B secretion, AlphaLISA, 16 h; active compounds read low; in the data active means activity change below about -50%; inconclusive means mostly about -30% to -49%
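THP-1 cells pretreated 1 hr with compounds (up to 57.5 uM final), then stimulated with LPS (250 ng/mL final) plus ATP (1.25 mM final); secreted IL-1B measured by AlphaLISA after 16 hr, decreased signal indicating inhibition.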
RORg inh: inhibitors of mouse ROR gamma transcriptional activity; P51450; Drosophila S2 Gal4-RORgamma UAS-luciferase reporter, 20 h; Potency, µM (top dose mostly 53.6 µM), for inactives: top-dose activity change, negative = inhibition, most hits filed as inhibitors; hit rate 5.4% among 310,000; further: potency means the concentration at half of the fitted maximal effect; nearly all actives have a fitted effect of over 60% in size
Target sequence (P51450 whole entry, looked up, the tested form may be a part): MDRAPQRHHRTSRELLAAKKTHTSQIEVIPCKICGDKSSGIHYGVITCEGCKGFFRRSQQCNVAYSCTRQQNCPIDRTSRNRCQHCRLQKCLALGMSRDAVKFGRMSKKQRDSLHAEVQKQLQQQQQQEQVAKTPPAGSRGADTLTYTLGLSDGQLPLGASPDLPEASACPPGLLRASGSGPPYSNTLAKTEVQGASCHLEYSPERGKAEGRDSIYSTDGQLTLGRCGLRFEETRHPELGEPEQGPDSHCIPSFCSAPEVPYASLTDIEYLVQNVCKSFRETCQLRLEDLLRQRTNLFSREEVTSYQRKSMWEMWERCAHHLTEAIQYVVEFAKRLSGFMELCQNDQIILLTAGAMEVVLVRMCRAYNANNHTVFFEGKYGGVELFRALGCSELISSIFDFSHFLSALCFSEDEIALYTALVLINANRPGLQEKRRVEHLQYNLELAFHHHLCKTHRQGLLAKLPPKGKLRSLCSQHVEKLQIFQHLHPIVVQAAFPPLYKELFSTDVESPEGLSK
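Compounds are pin-transferred onto Drosophila Schneider cells expressing a copper-inducible Gal4–ROR gamma transactivation domain fusion. After 1 hr, copper sulfate is added to 700 uM final; luciferase is read 20 hr later.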
VP16 counter: inhibits Gal4-VP16 luciferase reporter, ROR gamma counter-screen. AID 2546. hit rate 3.5% among 310,000. Drosophila S2 Gal4-VP16 UAS-luciferase, luminescence, 20 h. Potency, µM (titrated, usually from 53.6 µM), without a hit: at the highest dose activity, negative = inhibition, hits mostly inhibitors;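 further: Gal4-VP16 expression switched on by copper sulfate through the metallothionein promoter; potency means the concentration at half of the fitted maximal effect; nearly all actives have a fitted effect of over 50% in size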
LDHA block: inhibitors of human lactate dehydrogenase A; P00338; purified LDHA, NADH/diaphorase-resazurin fluorescence; active compounds read low; activity change, % (values are at about 110 or 230 µM); hit rate 0.15% among 480,000; AID 1347041; in the data active means activity change below about -30%; inconclusive means mostly about -25% to -30%;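 further: plate controls were DMSO wells for no effect and wells without enzyme for full effect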
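Human LDH5 (2 nM) was incubated with 0.06 mM NADH and 0.2 mM pyruvate for 5 min at room temperature in Tris pH 7.4. Remaining NADH was coupled through diaphorase/resazurin, and resorufin fluorescence was read at 0 and 20 min.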
* hit, by the source's call; ? = inconclusive; / = no result given. Unless noted, the call rests on the fitted dose curve; in most records, active means well fitted curve in the direction sought with a large enough effect; inconclusive means small, poorly fitted or top-dose-only effect, or another doubt; inactive means no such curve, though single readings can be large; an effect the other way counts as inactive or inconclusive. Unless noted, on the % scale 0 is the no-effect control and ±100 the full control effect.

SMILES	TDP1 cell CPT	DT40 TDP1 no CPT	IL1B secr inh	RORg inh	VP16 counter	LDHA block
N#Cc1ccc(/C=C/C(=O)N(CCc2ccccc2)Cc2cccs2)cc1	/	/	/	/	/	-3
O=C(CN1CCOCC1)Nc1ccc([N+](=O)[O-])cc1	-6%	2%	19	-3%	-9%	-2
Cc1ccc(-c2cnc3c(c2)C(=O)N([C@H](C)CO)C[C@@H](C)[C@@H](CN(C)C(=O)Cc2ccccc2)O3)cc1	0%	?	?	/	/	-14
CCOC(=O)[C@]12CCC=C1N(Cc1cccc3ccccc13)C(=O)[C@H](CC(=O)NCCCCc1ccccc1)C2	23µM*	16µM*	-70*	/	/	3
Cc1c(Cl)ccc2sc(N3CCN(C(=O)C4=COCCO4)CC3)nc12	?	?	-61*	/	/	-4
Cc1ccc(C)c(C(C)NC(=O)C2CCCC2)c1 (stereo unspecified)	8%	7%	10	-19%	-4%	-3
CCCc1nnc(NC(=O)c2c(O)c3cccc4c3n(c2=O)CCC4)s1	3.5µM*	0.79µM*	/	13%	4%	0
COC(=O)Nc1ccc(S(=O)(=O)N2CCCCC2)cc1	?	-11%	25	15%	2%	-4
COc1ncnc2c1ncn2CCCNCC(c1ccccc1)c1ccccc1	23µM*	18µM*	15	/	/	-4
CCn1cnc2c1c(=O)n(CC(=O)OCc1ccc(C(C)C)cc1)c(=O)n2Cc1ccccc1	/	/	/	/	/	9
Cc1ccc(SCCC(=O)N2CCN(S(=O)(=O)c3ccccc3)CC2)cc1	?	?	-5	/	/	-2
Cn1c(=O)n(C)c2cc(N3CCCCC3)c(NC(=O)c3cccc(Cl)c3)cc21	?	-25%	36	-1%	-12%	4
CC(=O)Oc1c(/C=C(\C#N)C(N)=O)[nH]c2ccccc12	16µM*	?	13	22%	-9%	0
Cc1nc(Nc2ccc(F)cc2)[nH]c(=O)c1CCC(C)C	?	?	-8	?	?	-3
N#Cc1ccc(C(=O)Nc2cc(-c3ccc(F)cc3)nn2-c2ccccc2)cc1	15µM*	?	-6	/	/	0
CCCCC[n+]1ccn(C2=C([O-])c3ccccc3C(=O)/C2=N\S(=O)(=O)c2ccc(Cl)cc2)c1	4.6µM*	2.9µM*	107	-25%	4%	13
COC(=O)c1ccc2c(=O)n(Cc3ccc4c(c3)OCO4)c(=S)[nH]c2c1	-3%	?	31	2.5µM*	3.5µM*	-9
O=C(O)CCc1ncc(C(F)(F)F)cc1Cl	-8%	-4%	-1	26%	12%	-3
CC(=O)NC(C)c1nc2ccccc2n1Cc1ccccc1Cl (stereo unspecified)	?	?	/	/	/	0
O=C(C[C@@H]1C/C=C\C[C@@H](Cc2ccc(F)cc2)C(=O)OC[C@@H]2CCCN2C1=O)N[C@H](CO)Cc1ccccc1	?	23µM*	-21	/	/	-3
Cc1cc(NC(=O)CSc2nc3ccccc3c(=O)n2C2CCCC2)no1	1µM*	0.92µM*	28	0%	-4%	-2
CC[n+]1c(/C=C/C=C/N(C(C)=O)c2ccccc2)sc2ccccc21	?	21µM*	0	40%	-14%	-3
O=C(Nc1ccc(-c2nc3cc(NC(=O)c4ccccc4F)ccc3o2)cc1)c1ccccc1F	15µM*	13µM*	/	/	/	-5
COc1ccc(-c2nc(C)c(CCNS(=O)(=O)c3ccc(Cl)s3)s2)cc1	/	/	/	/	/	10
CCC(C)Nc1nc(-c2ccc3c(c2)NC(=O)CO3)cs1 (stereo unspecified)	23µM*	?	-2	22%	16%	4
SMILES	TDP1 cell CPT	DT40 TDP1 no CPT	IL1B secr inh	RORg inh	VP16 counter	LDHA block
COC(=O)c1cc(=O)n(Cc2ccc3c(c2)OCO3)c(=Nc2ccc(F)cc2)s1	?	?	-9	?	-27%	-3
CC(=O)Nc1ccccc1-c1nc2ccccc2n(CC(=O)c2ccc(C)c(C)c2)c1=O	21µM*	?	/	/	/	6
O=C(Nc1nc2n(n1)C(c1ccc(F)cc1)C=C(c1ccc(Cl)cc1)N2)c1ccc([N+](=O)[O-])cc1 (stereo unspecified)	5.8µM*	5.2µM*	/	/	/	-12
COc1ccc(OC)c(NC(=O)Nc2nc(CN(C)C)cs2)c1	-26%	-23%	-3	/	/	21
C=CCC[C@H](Cc1ccc(F)cc1)C(=O)OC[C@H](Cc1c[nH]c2ccccc12)NC(=O)[C@@H](CC=C)CC(=O)N[C@@H](CO)Cc1ccccc1	5.8µM*	16µM*	69	/	/	-15
CC(C)(C)NC(=O)Cn1c(SCC(=O)N2CCCCCC2)nc2ccccc21	-18%	-18%	-6	32%	-9%	1
CCCCOc1ccc2c(C)cc(=O)oc2c1C	/	/	/	/	/	10
CCn1ccc2cc(S(=O)(=O)N3CCC(C(=O)NCCN4CCCCC4)CC3)ccc21	/	/	/	/	/	-3
Cc1oc2cc3o/c(=N/O)c4c(c3cc2c1C)CCC4	/	/	/	/	/	-23
COc1ccc(NC(=O)c2cc(C3CC3)nc3c2c(C)nn3-c2ccc(C)cc2)cc1OC	?	?	/	/	/	4
CCc1ccc2oc(-c3cccc(N)c3)nc2c1	12%	2%	-29	10µM*	14µM*	-6
CSc1ccccc1OCc1cc(C(=O)N2CCc3c(Cl)cccc3C2)no1	23µM*	?	?	13µM*	?	-3
O=C(c1nsnc1-c1ccccc1O)N1CCCCC1	-10%	-18%	1	7%	9%	-6
CCOC(=O)N1CCN(Cc2nc3cc(NC(=O)COc4ccccc4C)ccc3n2C)CC1	/	/	/	/	/	7
O=[N+]([O-])c1cc(-c2nc(-c3ccncc3)no2)cc([N+](=O)[O-])c1	10µM*	10µM*	32	-44%	-18%	-1
CSc1ncc(Cl)c(C(=O)N(Cc2ccc(N(C)C)cc2)Cc2ccco2)n1	?	7.3µM*	/	/	/	3
COc1ccc(/C=C2/SC(=S)N(NS(=O)(=O)c3ccc(C)cc3)C2=O)cc1	-19%	-14%	-56*	-13%	5%	-5
Cc1ccc(Cc2c(-c3ccco3)nc3c4ccccc4ccn23)cc1	18µM*	15µM*	-6	/	/	-3
N#Cc1ccccc1COc1ccc(/C=C/C(=O)O)cc1	21%	-1%	0	0.18µM*	0.71µM*	-8
CC(C)(C)NC(=O)C(c1ccco1)N(C(=O)Cn1nnc(-c2ccc(F)cc2)n1)c1cccc(F)c1 (stereo unspecified)	?	21µM*	-4	-37%	1%	-4

High-throughput results from PubChem.
